High-throughput results deposited in PubChem BioAssay by National Center for Advancing Translational Sciences (NCATS).
ALDH1A1 block: ALDH1A1 (human) enzyme inhibition; Purified ALDH1A1, NADH fluorescence, propionaldehyde substrate; Potency, µM (top dose mostly 75.3 µM), inactives show at the top dose activity, negative = inhibition, actives largely listed as inhibitors; hit rate 7.3% among 220,000; AID 1030;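 further: potency means the concentration at half of the fitted maximal effect; plate controls were no enzyme wells and a reference inhibitor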
Target sequence (P00352 whole entry, looked up): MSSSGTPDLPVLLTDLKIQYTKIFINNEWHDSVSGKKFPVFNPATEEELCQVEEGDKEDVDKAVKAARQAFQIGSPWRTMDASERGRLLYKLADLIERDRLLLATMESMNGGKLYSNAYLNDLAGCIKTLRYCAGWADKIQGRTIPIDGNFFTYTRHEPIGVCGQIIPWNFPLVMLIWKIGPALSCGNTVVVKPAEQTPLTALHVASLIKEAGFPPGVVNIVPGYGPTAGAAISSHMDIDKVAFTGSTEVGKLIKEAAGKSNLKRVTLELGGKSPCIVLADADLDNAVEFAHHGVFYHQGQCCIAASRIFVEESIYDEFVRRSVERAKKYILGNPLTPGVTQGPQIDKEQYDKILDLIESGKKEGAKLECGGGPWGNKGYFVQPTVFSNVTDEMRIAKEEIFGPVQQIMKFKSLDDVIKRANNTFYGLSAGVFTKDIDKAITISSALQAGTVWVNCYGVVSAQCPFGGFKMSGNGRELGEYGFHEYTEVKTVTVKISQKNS
PNC assembly inh: perinucleolar compartment assembly inhibition. PC3M PTB-GFP, PNC prevalence imaging, 16 h; hits give low values. activity change (PNC), negative = inhibition, % at 10 µM. hit rate 3.1% among 140,000;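 active means readout at or below -70, meaning at least 70% loss of cells showing the perinucleolar compartment, a nuclear body marking cancer cells; inconclusive means readout between -30 and a set limit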;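 further: plate controls were DMSO wells for no effect and camptothecin positive control wells for full effect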
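PC3M cells stably expressing PTB-GFP, 750–1000 cells/well, treated 16 h at 37 °C with compound (23 nl of library stock), in duplicate. After paraformaldehyde fixation and Hoechst stain, imaged at 20x; PNC prevalence scored by image analysis.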
HPGD block: inhibitors of human 15-hydroxyprostaglandin dehydrogenase (HPGD); P15428; purified HPGD, NADH fluorescence kinetic, PGE2 substrate; Potency, µM, without a hit: top-dose activity change, negative = inhibition, hits mostly inhibitors; hit rate 4.3% among 150,000; further: potency means the concentration at half of the fitted maximal effect
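NADH formation kinetics: reaction with 30 uM PGE2 and 1 mM NAD+ (final), 20 nM enzyme, Tris-HCl pH 8 with Tween 20, after 15 min compound preincubation at room temperature. Fluorescence change, last versus first of five reads.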
* hit, by the source's call. Hits are enriched below; roughly 11% of the tested compounds scored in any of these assays. Unless noted, the call rests on the fitted dose curve; in most records, active means well fitted inhibition curve with a large enough effect (not every such curve was filed as active); inconclusive means small, poorly fitted or top-dose-only effect, or another doubt; inactive means no such curve, though single readings can be large or run the other way. Unless noted, on the % scale 0 is the no-effect control and ±100 the full control effect.

How did COc1cc(/C=N/NC(=O)C(=O)NCC2CCCO2)ccc1O (centres undefined) do in these assays?
ALDH1A1 block: -7%; PNC assembly inh: 23; HPGD block: -17%

How did Cc1noc(C)c1COc1ccc(C(=O)NCc2ccccn2)cc1 do in these assays?
ALDH1A1 block: 5%; PNC assembly inh: 4; HPGD block: -13%

How did O=C(Cc1ccccc1)NNC(=O)c1cnccn1 do in these assays?
ALDH1A1 block: 4%; PNC assembly inh: 1; HPGD block: 2%

What do the screens show for `Cc1cc(C)n(CC(=O)n2c(C)c(C)c3ccccc32)n1`?
ALDH1A1 block: 2%; PNC assembly inh: 248; HPGD block: -13%

What do the screens show for `O=C(COC(=O)c1sc2ccccc2c1Cl)Nc1ncc(Cl)cc1Cl`?
ALDH1A1 block: 9%; PNC assembly inh: inconclusive; HPGD block: -13%

What do the screens show for `CCOC(=O)C1=C(CC)Nc2ccccc2N/C1=N\S(=O)(=O)c1cc(Br)ccc1Br`?
ALDH1A1 block: -8%

Results for CCOC(=O)c1c(CN(CC)CC)oc2cc(Br)c(O)cc12 ?
ALDH1A1 block: inconclusive; PNC assembly inh: 24; HPGD block: -18%

What do the screens show for `COc1ccc(-c2coc3cc(O)cc(O)c3c2=O)cc1`?
ALDH1A1 block: -3%; PNC assembly inh: 100; HPGD block: -21%

Results for CCCN1C(=O)/C(=c2\sc3nc(=O)c(Cc4ccc(C)cc4)nn3c2=O)c2ccccc21 ?
ALDH1A1 block: 6.3µM*

How did CCN(CC)C(=O)CSc1nc2ccccc2c(=O)[nH]1 do in these assays?
ALDH1A1 block: inconclusive; PNC assembly inh: inconclusive; HPGD block: 8.9µM*

How did CCCCN(C(=O)c1ccc(Cl)c([N+](=O)[O-])c1)c1c(N)n(CCC)c(=O)[nH]c1=O do in these assays?
ALDH1A1 block: 8%

How did Cc1cc(-c2ccccc2)n(-c2ccc(C(=O)N3CCN(c4ncccn4)CC3)cc2)n1 do in these assays?
ALDH1A1 block: -14%; PNC assembly inh: 12; HPGD block: -1%

How did CCOc1cccc(/C=N/NS(=O)(=O)c2ccc(C)c([N+](=O)[O-])c2)c1O do in these assays?
ALDH1A1 block: 4µM*

What do the screens show for `CC(C)CC1=NN(C(=O)c2ccncc2)C(O)(C(F)(F)F)C1` (centres undefined)?
ALDH1A1 block: -8%; PNC assembly inh: -18; HPGD block: -13%

How did c1ccc(N2CCN(Cc3ccnc4ccccc34)CC2)cc1 do in these assays?
ALDH1A1 block: 16µM*; PNC assembly inh: -28; HPGD block: -14%

How did CC(C)CC(=O)Nc1ccc(C(=O)Cn2c(=O)oc3ccccc32)cc1 do in these assays?
ALDH1A1 block: -13%

What do the screens show for `COc1ccc(C(=O)N/N=C/c2sc(N3CCOCC3)nc2-c2ccccc2)cc1OC`?
ALDH1A1 block: -12%

What do the screens show for `c1ccc(-c2csc(Nc3cccnc3)n2)nc1`?
ALDH1A1 block: 3%; PNC assembly inh: -9; HPGD block: -5%

How did CC(C)c1ccc(NC(=O)COC(=O)CSc2nnc(N)s2)cc1 do in these assays?
ALDH1A1 block: -9%; PNC assembly inh: -25; HPGD block: -20%

What do the screens show for `CCSc1nc2sc3c(c2c(=O)[nH]1)CC(C)(CC)OC3` (centres undefined)?
ALDH1A1 block: -12%; PNC assembly inh: 46; HPGD block: -6%

How did Cc1nc(NC(=O)c2ccccc2)sc1-c1csc(NCCc2ccccc2)n1 do in these assays?
ALDH1A1 block: inconclusive; PNC assembly inh: -19; HPGD block: -21%

What do the screens show for `CCCCCCn1c(CN2CCN(CCO)CC2)nc2c1c(=O)n(C)c(=O)n2C`?
ALDH1A1 block: 4µM*; PNC assembly inh: 46; HPGD block: -7%

How did O=Cc1cn(CC(=O)N2CCc3ccccc32)c2ccccc12 do in these assays?
ALDH1A1 block: 18µM*

How did FC(F)(F)c1ccc(Nc2nnnc3ccccc23)cc1 do in these assays?
ALDH1A1 block: 13%

How did CCn1cc[n+](C)c1P(c1ccccc1)c1ccccc1 do in these assays?
ALDH1A1 block: 8%; PNC assembly inh: -13; HPGD block: 25µM*

What do the screens show for `CCN(CC)C(=O)c1cc(Cl)ccn1`?
ALDH1A1 block: 32µM*

How did O=C(CNC(=O)c1ccc(N2C(=O)c3ccccc3C2=O)cc1)OCC(=O)c1ccc(Cl)cc1 do in these assays?
ALDH1A1 block: 19%; PNC assembly inh: 87; HPGD block: -14%

Results for CC(C)N(C(=O)/C=C/c1cccc([N+](=O)[O-])c1)C(C)C ?
ALDH1A1 block: -12%

What do the screens show for `CC(NC(=O)CN1CCc2ccccc21)c1ccccc1` (centres undefined)?
ALDH1A1 block: inconclusive; PNC assembly inh: 8

How did COC(=O)CCCC(=O)Nc1ccc(Br)cc1 do in these assays?
ALDH1A1 block: 12%; PNC assembly inh: -3; HPGD block: -17%

How did Cc1cc(C)n2nc(C(=O)Nc3nccs3)nc2n1 do in these assays?
ALDH1A1 block: 2%; PNC assembly inh: 13; HPGD block: -6%

How did Cc1ccc2nc(SCC(=O)NCc3ccco3)c(C)cc2c1 do in these assays?
ALDH1A1 block: 16µM*

How did CC[n+]1c(/C=C/c2ccc(N(C)C)cc2)ccc2ccccc21 do in these assays?
ALDH1A1 block: inconclusive; PNC assembly inh: inconclusive; HPGD block: -25%

Results for Cc1ccc2nc(SCC(=O)NCc3ccco3)c(C#N)cc2c1 ?
ALDH1A1 block: -8%; PNC assembly inh: -18; HPGD block: 7.9µM*

How did NC(=O)N/N=C/c1c(F)cccc1F do in these assays?
ALDH1A1 block: -2%; PNC assembly inh: 1; HPGD block: -7%

Results for COc1ccc2c(CCNC(=O)c3ccco3)c[nH]c2c1 ?
ALDH1A1 block: -3%; PNC assembly inh: -114*; HPGD block: inconclusive

How did O=C(O)CCC(=O)N1CCc2cc(S(=O)(=O)NCc3cccs3)ccc21 do in these assays?
ALDH1A1 block: 4%; PNC assembly inh: -10; HPGD block: 25µM*

Results for COC(=O)c1ccc(C(=O)OC)c(NC(=O)CSc2cccc[n+]2[O-])c1 ?
ALDH1A1 block: inconclusive; PNC assembly inh: -14; HPGD block: inconclusive

How did CC(C)NC(=O)N1CC2(CCN(C(=O)c3cc(C(F)(F)F)cc(C(F)(F)F)c3)CC2)C1 do in these assays?
ALDH1A1 block: 7%; HPGD block: -1%

Results for Cc1ccc(S(=O)(=O)N(C)Cc2ccc(C(=O)N/N=C/c3ccc(OC(F)F)cc3)cc2)cc1 ?
ALDH1A1 block: inconclusive; PNC assembly inh: -18; HPGD block: -8%

How did O=C1C=C(N2CCCCCC2)C2(CCCCC2)O1 do in these assays?
ALDH1A1 block: 8.9µM*

How did Cc1cccc(CNc2ncncc2-c2ccccc2C)c1 do in these assays?
ALDH1A1 block: 9%

Results for CN(CC(=O)N1CCCCCC1)S(=O)(=O)c1cccc2cccnc12 ?
ALDH1A1 block: inconclusive; PNC assembly inh: -7; HPGD block: -15%

Results for CCOc1cc(/C=C2\C(=O)N(c3cccc(C(F)(F)F)c3)C(=O)c3ccccc32)ccc1O ?
ALDH1A1 block: inconclusive; PNC assembly inh: -4; HPGD block: inconclusive

What do the screens show for `Cc1cc2cc(C=C(C#N)C#N)c(Cl)nc2cc1C`?
ALDH1A1 block: inconclusive; PNC assembly inh: -7; HPGD block: -14%

What do the screens show for `CCN(CC)C(=O)c1sc2nc(-c3ccc(OC)cc3)cn2c1C`?
ALDH1A1 block: -14%; PNC assembly inh: 15; HPGD block: 14µM*
